# Results filed as inconclusive are left out. Entries that show only a call come without a potency. Activity calls are given as the source filed them. Calls come from the whole dose curve; as a rule, active = well fitted cell-killing curve with a large enough effect in the repeat runs; inconclusive = weak or mixed curves; inactive = flat fitted curve, though single readings scatter.
# Test: qHTS assay to identify small molecule antagonists of the TGF-beta/Smad signaling pathway - cell viability counter screen (AID 1346824); note: nearly all actives have a fitted effect of over 50% in size
# Details: SBE-bla HEK293T viability, CellTiter-Glo luminescence; series mostly up to 76.8 µM
# Text: U.S. Tox21 Program National Center for Advancing Translational Sciences [NCATS] NIH Chemical Genomics Center [NCGC] U.S. Environmental Protection Agency [EPA] National Institutes of Environmental Health Sciences [NIEHS] National Toxicology Program [NTP] U.S. Food and Drug Administration [FDA] Tox21 Assay Overview: Transforming growth factor beta (TGF-beta) superfamily consists of a large number of structurally related dimeric proteins that act as hormones or local mediators in regulating a wide range of biological functions. This superfamily includes TGF-betas themselves, the bone morphogenetic proteins (BMPs) and the activins. These ligands induce oligomerization of serine/threonine receptor kinases and phosphorylate the cytoplasmic signaling molecules of Smad protein family. CellSensor SBE-bla HEK 293T cell line (Life Technologies, Carlsbad, CA), responsive to TGF-beta was used to screen Tox21 10K compound library for identification of agonists/antagonists of the Smad signaling pathway. This cell line contains a beta-lactamase reporter gene under control of the Smad binding element (SBE) stably integrated into HEK 293T cells. Also cytotoxicity of the compounds was tested in parallel by measuring the cell viability using CellTiter-Glo assay system in the same wells.
# Tox21 Assay Protocol Summary: SBE-bla HEK 293T cells were dispensed at 4,000/well in 5 uL of assay medium into black wall/clear-bottom 1536-well plates using a Multidrop Combi (ThermoFisher Scientific, Waltham, MA) dispenser. After the assay plates were incubated at 37 C and 5% CO2 for an overnight, 23 nL of compounds dissolved in DMSO, positive controls or DMSO only was transferred to the assay plate by a Pintool station (Kalypsys, San Diego, CA). Compound transfer was followed by the addition of 1 uL of 0.25 ng/mL TGF-beta1 or assay buffer using two separate tips of Flying Reagent Dispenser (FRD, Aurora Discovery, San Diego, CA). The assay plates were incubated at 37 C and 5% CO2 for 5 hr. One uL of LiveBLAzer B/G FRET substrate (Life Technologies) was added using a Flying Reagent Dispenser (FRD, Aurora Discovery, San Diego, CA) and the plates were incubated at room temperature for 2 hr. Fluorescence intensity (405 nm excitation, 460 nm and 530 nm emissions) was measured using an Envision plate reader (PerkinElmer, Shelton, CT). For cytotoxicity read, 4 uL of CellTiter-Glo reagent (Promega Corporation, Madison, WI) was added to each well of the assay plates using FRD. After 30 min incubation at room temperature, the luminescence intensity was measured using ViewLux plate reader (PerkinElmer).
row,SMILES,Potency
1,CC1=NN(c2ccccc2)C(=O)C1,inactive
2,C#C[C@]1(O)CC[C@H]2[C@@H]3CCc4cc(O)ccc4[C@H]3CC[C@@]21C,inactive
3,CCCCCCCC(=O)OCC(O)CO (stereo not given),inactive
4,CC1(C)O[C@@H]2[C@@H](CO[C@@]3(COS(N)(=O)=O)OC(C)(C)O[C@@H]23)O1,inactive
5,O=c1c(-c2ccc(O)cc2)coc2cc(O)cc(O)c12,inactive
6,Cc1cccc(C)c1O,inactive
7,CCCCCCCCCCCCCCCCCC(=O)OCC(O)CO (stereo not given),inactive
8,c1ccc2[nH]c(-c3cscn3)nc2c1,inactive
9,Cc1c(N(C)C)c(=O)n(-c2ccccc2)n1C,inactive
10,C1CNCCN1,inactive
11,C[C@]12C=CC(=O)C=C1CC[C@@H]1[C@@H]2C(=O)C[C@@]2(C)[C@H]1CC[C@]2(O)C(=O)CO,inactive
12,O=C(O)Cc1cccc2ccccc12,inactive
13,O=C(O)CCCCC1CCSS1 (stereo not given),inactive
14,C#C[C@]1(O)CC[C@H]2[C@@H]3CCC4=CC(=O)CC[C@@H]4[C@H]3CC[C@@]21CC,inactive
15,N[C@@H](Cc1c[nH]c2ccccc12)C(=O)O,inactive
16,CCCCOCCOCCSC#N,inactive
17,CN(C)Cc1cc(CN(C)C)c(O)c(CN(C)C)c1,inactive
18,Nc1ccc(N=Nc2ccccc2)c(N)n1,inactive
19,COCCOCCOC,inactive
20,C=C(C)C(N)=O,inactive

row,SMILES,Potency
1,Oc1cccc(O)c1,inactive
2,NC(=O)c1ccc([N+](=O)[O-])cc1Cl,inactive
3,CCn1cc(C(=O)O)c(=O)c2ccc(C)nc21,inactive
4,CCN(CC)CCOC(=O)c1ccc(N)cc1,inactive
5,COc1cc(O)c(C(=O)c2ccccc2)cc1S(=O)(=O)O,inactive
6,NC(=O)N1c2ccccc2C=Cc2ccccc21,inactive
7,COC(=O)c1ccc(O)cc1,inactive
8,N[C@@H](Cc1c[nH]c2ccc(O)cc12)C(=O)O,inactive
9,CCCCC/C(C=O)=C\c1ccccc1,inactive
10,CO[C@H]1C=CO[C@@]2(C)Oc3c(C)c(O)c4c(O)c(c(/C=N/N5CCN(C)CC5)c(O)c4c3C2=O)NC(=O)/C(C)=C\C=C[C@H](C)[C@H](O)[C@@H](C)[C@@H](O)[C@@H](C)[C@H](OC(C)=O)[C@@H]1C,inactive
11,CC1=C(/C=C/C(C)=C/C=C/C(C)=C/C(=O)O)C(C)(C)CCC1,inactive
12,NC(N)=NC(N)=NCCc1ccccc1,inactive
13,O=C(OCc1ccccc1)c1ccccc1,inactive
14,C=C(C)OC(C)=O,inactive
15,CCc1cc(C(N)=S)ccn1,inactive
16,CC(=O)OC/C=C(C)/C=C/C=C(C)/C=C/C1=C(C)CCCC1(C)C,inactive
17,CN/C(=C\[N+](=O)[O-])NCCSCc1ccc(CN(C)C)o1,inactive
18,COC1=CC(=O)C[C@@H](C)[C@]12Oc1c(Cl)c(OC)cc(OC)c1C2=O,inactive
19,NC(=O)N/N=C/c1ccc([N+](=O)[O-])o1,inactive
20,CC(C)=CCC/C(C)=C/CO,inactive
